# Earlier results in PubChem BioAssay AID977611.
# The whole screen tested about 3,900 compounds, of which about 3,900 (100%) were called active. Cut-off not given; nearly all actives show Kd up to about 4200 µM. The set was probably picked from earlier hits. The list shows a part of the results. Numbered stars: 1 amine (or outer) side, 2 acyl side, 3 side chain; on linkers, the order of the positions; unused ones are H or OH. Where a SMILES comes first, the peptide text is derived from it. Non-standard residues stand in square brackets, D forms with d. Square brackets hold non-standard residues; d marks the D form. Residues, ends and D or L forms follow the SMILES beside them. Peptide text beside a SMILES is read from it. [ ]: non-standard residue; d: D form. ξ: configuration not given here. Lys(Me3) = C[N+](C)(C)CCCC[C@H](N)C(=O)O; Orn(CH(NH2)2) = NC(N)NCCC[C@H](N)C(=O)O; X1 = CNC(NC)NCCC[C@H](N[*:1])C(=O)[*:2]; ΔPro = O=C(O)[C@@H]1C=CCN1; Nva = CCC[C@H](N)C(=O)O; ξE = NC(CCC(=O)O)C(=O)O; Abu = CC[C@H](N)C(=O)O
# Assay: PubChem AID 977611
# Settings: PDB protein-ligand complexes, literature Kd
compound,measurement,setting,value
H-QAQGPPYPTYPGY-OH,Kd,"protein: ESCRT and ALIX binding region (EABR), PDB entry 3e1r",1.5 µM (active)
CC[C@H](NC(=O)[C@@H](NC(=O)[C@H](CC(C)C)NC(=O)[C@H](CC(=O)O)NC(=O)[C@H](CCC(N)=O)NC(=O)[C@H](CCC(=O)O)NC(=O)[C@@H](NC(=O)[C@@H]1CCCN1C(=O)[C@@H]1CCCN1C(=O)[C@@H](N)CC(C)C)[C@@H](C)O)[C@@H](C)O)C(=O)N[C@@H](CC(C)C)C(=O)N[C@@H](CC(C)C)C(=O)N[C@@H](C)C(=O)N[C@@H](CCC(=O)O)C(=O)O (H-LPPTEQDLT[Abu]LLAE-OH),Kd,"protein: nuclear coactivator 1 (NCoA-1) PAS-B domain, PDB entry 1oj5",0.8 µM (active)
H-DDDEDGYNPYTL-OH,Kd,"protein: CTD interacting domain of Protein NRD1, PDB entry 2mow",1.09 µM (active)
C[C@H](N)C(=O)N[C@@H](CCCN=C(N)N)C(=O)N[C@H](C(=O)N[C@@H](CCCC[N+](C)(C)C)C(=O)N[C@@H](CCC(N)=O)C(=O)N[C@H](C(=O)N[C@@H](C)C(=O)O)[C@@H](C)O)[C@@H](C)O (H-ART[Lys(Me3)]QTA-OH),Kd,"protein: human Spindlin1, PDB entry 4mzh",0.066 µM (active)
C[C@H](N)C(=O)N[C@@H](CCCNC(N)N)C(=O)N[C@@H](CCCC[N+](C)(C)C)C(=O)N[C@@H](CO)C(=O)N[C@@H](C)C(=O)NCC(=O)N[C@@H](C)C(=O)N[C@@H](C)C=O (H-A[Orn(CH(NH2)2)][Lys(Me3)]SAGAA-aldehyde),Kd,"protein: Polycomb protein EED residues 77-441, PDB entry 3iiy",16 µM (active)
CNC(NC)NCCC[C@H](NC(=O)[C@H](C)N)C(=O)N[C@H](C(=O)N[C@@H](CCCC[N+](C)(C)C)C(=O)N[C@@H](CCC(N)=O)C(=O)N[C@H](C(=O)N[C@@H](C)C(=O)N[C@@H](C)C(=O)N[C@@H](C)C(N)=O)[C@@H](C)O)[C@@H](C)O (H-A[X1]T[Lys(Me3)]QTAAA-NH2),Kd,"protein: RAG2-PHD, PDB entry 2v87",25.1 µM (active)
C[C@H](N)C(=O)N[C@@H](CCCN=C(N)N)C(=O)N[C@H](C(=O)N[C@@H](CCCC[N+](C)(C)C)C(=O)N[C@@H](CCC(N)=O)C(=O)N[C@H](C(=O)N[C@@H](C)C(=O)N[C@@H](CCCNC(N)=[N+](C)C)C(=O)N[C@@H](CCCCN)C(=O)O)[C@@H](C)O)[C@@H](C)O,Kd,"protein: human Spindlin1, PDB entry 4mzf",0.045 µM (active)
C[C@H](N)C(=O)N[C@@H](CCCNC(N)N)C(=O)N[C@@H](CCCC[N+](C)(C)C)C(=O)N[C@@H](CO)C(=O)N[C@@H](C)C(=O)O (H-A[Orn(CH(NH2)2)][Lys(Me3)]SA-OH),Kd,"protein: Polycomb protein EED residues 77-441, PDB entry 3iiw",36.4 µM (active)
C[C@H](N)C(=O)N[C@@H](CCCNC(N)N)C(=O)N[C@H](C(=O)N[C@@H](CCCC[N+](C)(C)C)C(=O)N[C@@H](CCC(N)=O)C(=O)N[C@H](C(=O)N[C@@H](C)C(=O)O)[C@@H](C)O)[C@@H](C)O (H-A[Orn(CH(NH2)2)]T[Lys(Me3)]QTA-OH),Kd,"protein: Histone-lysine N-methyltransferase MLL5, PDB entry 4l58",21 µM (active)
same,Kd,"protein: Inhibitor of growth protein 5, PDB entry 3c6w",2.4 µM (active)
same,Kd,"protein: Jumonji domain-containing protein 2A, PDB entry 2gfa",10.4 µM (active)
C[C@H](N)C(=O)N[C@@H](CCCNC(N)N)C(=O)N[C@H](C(=O)N[C@@H](CCCC[N+](C)(C)C)C(=O)N[C@@H](CCC(N)=O)C(=O)N[C@H](C(=O)O)[C@@H](C)O)[C@@H](C)O (H-A[Orn(CH(NH2)2)]T[Lys(Me3)]QT-OH),Kd,"protein: bromodomain PHD finger transcription factor, PDB entry 2f6j",2.7 µM (active)
CN(C)S(=O)(=O)c1ccsc1,Kd,"protein: Pantothenate synthetase (T2A, E77G mutation), PDB entry 4efk",3200 µM (active)
same,Kd,"protein: Pantothenate synthetase (T2A, E77G mutation), PDB entry 4g5y",1700 µM (active)
CC1(C)NC(N)NC(N)N1c1ccc(Cl)cc1 (centres undefined),Kd,"protein: Dihydrofolate reductase, PDB entry 4kne",1.26 µM (active)
CC(=O)NCCCCNc1ncnc2c1ncn2[C@@H]1O[C@H](CN(CCCNC(=O)Nc2ccc(C(C)(C)C)cc2)C(C)C)[C@@H](O)[C@H]1O,Kd,"protein: Histone-lysine N-methyltransferase, H3 lysine-79 specific DOT1L, PDB entry 4wvl",0.131 µM (active)
CCCCC/C=C\C\C=C/C=C/C=C/C[C@@H](O)CCCC(=O)O,Kd,"protein: Tablysin 15, PDB entry 3u3u",0.133 µM (active)
C[C@H](NC(=O)[C@H](CCCNC(N)N)NC(=O)[C@@H](N)CCCCN)C(=O)N[C@@H](CO)C(=O)N[C@@H](CCCNC(N)N)C(=O)N[C@@H](Cc1c[nH]c2ccccc12)C(=O)N[C@@H](CC(=O)O)C(=O)N[C@@H](CCC(=O)O)C(=O)N[C@H](C(=O)N1CCC[C@H]1C(=O)O)[C@@H](C)O (H-K[Orn(CH(NH2)2)]AS[Orn(CH(NH2)2)]WDETP-OH),Kd,"protein: Splicing factor 45(SPF45-UHM), PDB entry 2peh",1.1 µM (active)
CC(C)C[C@H](NC(=O)[C@H](CC(=O)O)NC(=O)[C@H](CO)NC(=O)[C@H](Cc1ccccc1)NC(=O)[C@@H](NC(=O)[C@@H](N)CCC(=O)O)[C@@H](C)O)C(=O)N[C@@H](Cc1c[nH]c2ccccc12)C(=O)N[C@@H](CCCCN)C(=O)N[C@@H](CC(C)C)C(=O)N[C@@H](CC(C)C)C(=O)N1CCC[C@H]1C(=O)O,Kd,"protein: E3 ubiquitin-protein ligase Mdm2 (E69A, K70A mutation), PDB entry 4hfz",1.9 µM (active)
same,Kd,"protein: human-mimic Mdm4 protein, PDB entry 2z5t",2.4 µM (active)
CC[C@H](N)C(=O)N[C@H](C(=O)N[C@@H](Cc1ccccc1)C(=O)N[C@@H](CO)C(=O)N[C@@H](CC(=O)O)C(=O)N[C@@H](CC(C)C)C(=O)N[C@@H](Cc1c[nH]c2ccccc12)C(=O)N[C@@H](CCCCN)C(=O)N[C@@H](CC(C)C)C(=O)N[C@@H](CC(C)C)C(=O)N1CCC[C@H]1C(=O)O)[C@@H](C)O (H-[Abu]TFSDLWKLLP-OH),Kd,"protein: native Mdm4 protein, PDB entry 2z5s",2.2 µM (active)
C[C@H](N)C(=O)N[C@@H](CO)C(=O)N[C@@H](CCCN=C(N)N)C(=O)N[C@@H](Cc1c[nH]c2ccccc12)C(=O)N[C@@H](CC(=O)O)C(=O)N[C@@H](CCC(=O)O)C(=O)N[C@H](C(=O)N1CCC[C@H]1C(=O)O)[C@@H](C)O (H-ASRWDETP-OH),Kd,"protein: RNA-binding protein 39 CAPER-alpha, PDB entry 4oz1",2.4 µM (active)
CC[C@H](C)[C@H](NC(=O)[C@H](CCC(=O)O)NC(=O)[C@H](CO)NC(=O)[C@@H](N)CCCNC(N)N)C(=O)N[C@H](C(=O)N[C@@H](CO)C(=O)N[C@H](C(=O)N[C@@H](C)C(=O)N1CC=C[C@H]1C(=O)N[C@@H](CO)C(=O)N[C@@H](CO)C(=O)N[C@@H](Cc1c[nH]c2ccccc12)C(=O)N[C@H](C(=O)N[C@H](C(=O)N1CCC[C@H]1C(=O)NCC(=O)N1CCC[C@H]1C(=O)O)C(C)C)C(C)C)[C@@H](C)O)[C@@H](C)CC (H-[Orn(CH(NH2)2)]SEIISTA[ΔPro]SSWVVPGP-OH),Kd,"protein: B-cell lymphoma 6 protein, PDB entry 3bim",1.32 µM (active)
CCC[C@H](NC(=O)[C@H](Cc1c[nH]c2ccccc12)NC(=O)[C@H](CC(C)C)NC(=O)[C@H](CC(=O)O)NC(=O)[C@H](CO)NC(=O)[C@H](Cc1ccccc1)NC(=O)[C@@H](NC(=O)C(N)CCC(=O)O)[C@@H](C)O)C(=O)N[C@@H](CC(C)C)C(=O)N[C@@H](CC(C)C)C(=O)N1CCC[C@H]1C(=O)N[C@@H](CCC(=O)O)C(=O)O (some centres undefined) (H-[ξE]TFSDLW[Nva]LLPE-OH),Kd,"protein: Mdm4 protein, PDB entry 3dab",0.21 µM (active)
